A selection: hits, their analogues and other compounds. The true share with any hit is near 12%.
PLK1 PBD inh: inhibitors of human PLK1 polo-box domain binding; Plk1 PBD binding of FITC phosphopeptide, fluorescence polarization; Potency, µM, for the others: max response, negative = inhibition, hits mostly inhibitors; actives 2.8% (n = 360,000); further: series mostly up to about 57 µM; nearly all actives have a fitted effect of over 65% in size
ALDH1A1 inh: ALDH1A1 (human) enzyme inhibition | P00352 | Purified ALDH1A1, NADH fluorescence, propionaldehyde substrate | Potency, µM (titrated, usually from 75.3 µM), inactives show at the highest dose activity, negative = inhibition, actives largely listed as inhibitors | actives 7.3% (n = 220,000) | AID 1030; active means well fitted inhibition curve with a large enough effect, not every such curve was filed as active; inconclusive means small, poorly fitted or top-dose-only effect, or another doubt; inactive means no such curve, though single readings can be large or run the other way;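 further: plate controls were no enzyme wells and a reference inhibitor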
Target sequence (P00352 whole entry, looked up): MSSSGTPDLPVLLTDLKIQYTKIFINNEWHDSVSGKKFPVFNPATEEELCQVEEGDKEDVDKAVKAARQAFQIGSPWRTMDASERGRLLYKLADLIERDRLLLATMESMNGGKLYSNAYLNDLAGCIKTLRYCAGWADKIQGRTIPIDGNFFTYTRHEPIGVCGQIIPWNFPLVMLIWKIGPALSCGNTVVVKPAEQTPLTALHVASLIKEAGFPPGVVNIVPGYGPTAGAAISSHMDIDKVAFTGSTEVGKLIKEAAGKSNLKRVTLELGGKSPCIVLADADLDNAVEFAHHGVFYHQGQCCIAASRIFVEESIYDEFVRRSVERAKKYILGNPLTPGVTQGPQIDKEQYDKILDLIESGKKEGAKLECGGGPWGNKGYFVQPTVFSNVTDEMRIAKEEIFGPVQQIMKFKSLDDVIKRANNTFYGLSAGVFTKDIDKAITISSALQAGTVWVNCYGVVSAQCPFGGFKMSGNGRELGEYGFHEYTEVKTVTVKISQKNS
VP16 counter: Gal4-VP16 reporter inhibition counter-screen; Drosophila S2 Gal4-VP16 UAS-luciferase, luminescence, 20 h; Potency, µM (doses to about 53.6 µM), for the others: at the highest dose activity, negative = inhibition, actives largely listed as inhibitors; actives 3.5% (n = 310,000);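 further: Gal4-VP16 expression switched on by copper sulfate through the metallothionein promoter; nearly all actives have a fitted effect of over 50% in size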
Sfp inh: Sfp phosphopantetheinyl transferase inhibition; Potency, µM, inactives show largest response in the series, negative = inhibition, usual class: inhibitors; actives 3.5% (n = 310,000); Q9F4F7; Biochemical Sfp PPTase activity, qHTS;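 further: the enzyme is Sfp with the accession as filed and its product quenches rhodamine fluorescence; 0% = enzyme reaction without inhibitor and -100% = no enzyme wells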
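Compounds were incubated with enzyme (final 15 nM) for 15 min at room temperature before substrate addition started the reaction. Fluorescence at 525 nm excitation, 598 nm emission was recorded immediately and after 30 minutes.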
RORg inh: inhibitors of mouse ROR gamma transcriptional activity; Drosophila S2 Gal4-RORgamma UAS-luciferase reporter, 20 h; P51450; AID 2551; actives 5.4% (n = 310,000); Potency, µM (series often up to 53.6 µM), for inactives: at the highest dose activity change, negative = inhibition, actives largely listed as inhibitors; further: nearly all actives have a fitted effect of over 60% in size
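Drosophila Schneider cells stably carrying a metallothionein-driven Gal4 DBD–ROR gamma fusion and a UAS-Photinus luciferase reporter were exposed to compound for 1 hr, then induced with copper sulfate (700 uM final) for 20 hr at ambient temperature before luminescence reading.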
* marks the source's active call; other numbers are inactive results; ? = inconclusive; . = no result shown; ! = not confirmed by another sample; [ ] = dose if it differs, or a comment. Unless noted, the call rests on the fitted dose curve; in most records, active means well fitted curve in the direction sought with a large enough effect; inconclusive means small, poorly fitted or top-dose-only effect, or another doubt; inactive means no such curve, though single readings can be large; an effect the other way counts as inactive or inconclusive. Unless noted, on the % scale 0 is the no-effect control and ±100 the full control effect; potency means the concentration at half of the fitted maximal effect.

SMILES	PLK1 PBD inh	ALDH1A1 inh	VP16 counter	Sfp inh	RORg inh
Cc1ccccc1N=C1c2ccccc2C(=O)C1[N+](=O)[O-] (centres undefined)	-7%	-8%	-8%	21%	0%
COc1ccc(NC(=O)c2cc(C3CCCCN3C(=O)c3cc(OC)c(C)c(OC)c3)on2)c(C)c1 (centres undefined)	2%	.	.	.	.
COc1ccc(/C=C2/SC(=S)N(CC(=O)O)C2=O)cc1OCc1ccc(Cl)cc1	30µM*	.	-9%	-33%	4%
Cn1ncc2c(Nc3ccc(Cl)cc3)ncnc21	-6%	.	?	26%	28%
COc1ccc(NC(=S)NC2CCCCC2)cn1	-17%	-9%	?	4%	13µM*
Cc1ccc(SCCNC(=S)Nc2cc(C)ccc2C)cc1	-7%	-10%	7.9µM*	13%	6.3µM*
COc1ccc(-c2nc(-c3ccc(NC(=O)c4ccncc4)cc3)no2)cc1OC	-7%	-6%	-10%	12%	?
CCOc1ccc(NC(=S)NCc2ccc3c(c2)OCO3)cc1	-5%	.	?	-13%	7.9µM*
COc1cccc(C(=O)Nc2cccnc2)c1	-1%	?	1%	1%	-31%
O[C@@](CCN1CCCCC1)(c1ccccc1)C1CCCCC1	.	-6%[20.9 µM]	3%[17 µM]	1%	16%[16.9 µM]
CCC(=O)NC(=S)Nc1ccc(NC(=O)c2ccco2)cc1	-11%	1%	8%	-3%	-19%
O=C(O)C1CC(=O)N(c2ccc3c(c2)OCCO3)C1 (centres undefined)	3µM*	7%	3%	4%	-35%
O=C(Nc1ccc(Cl)cc1)N1CCN(c2ccccc2)CC1	27µM*	2%	0%	-10%	8%
CC(/C=C1\SC(=S)N(NC(=O)c2ccc(C)cc2)C1=O)=C\c1ccccc1	-1%	-10%	13%	-8%	35%
CCn1nc(C)c(CNC(=O)CCc2nnc(-c3ccc(C(C)=O)s3)o2)c1C	0%	32µM*	5%	-10%	19%
Cc1ccc(S(=O)(=O)N2CCN(C(=O)CSc3nc(N)cc(=O)[nH]3)CC2)c(C)c1	-9%	-2%	0%	6%	0%
CCOC(=O)C1=C(C)NC(=O)NC1/C=C\c1ccccc1 (centres undefined)	-3%	.	-11%	9%	1%
Cc1cccc(NC(=S)NC2CCCC2)c1	2%	11%	-15%	4%	22%
COCCN1C(=O)/C(=C/c2ccc(Oc3ccc([N+](=O)[O-])cn3)c(OC)c2)SC1=Nc1ccccc1	-3%	0.4µM*	0%	10%	-38%
Cc1cc(C)cc(NS(=O)(=O)c2ccc(NC(=S)NC(=O)c3ccc(Br)o3)cc2)c1	-13%	14µM*	7.9µM*	?	3.5µM*
COc1ccccc1/C=N/NC(=O)c1ccc(NC(=O)c2cccc([N+](=O)[O-])c2)cc1	.	7.9µM*	0%	16%	30%
CCN1C(=O)/C(=C/C=C2/CCCN2C)OC1=S	21%	2.8µM*	-16%	-3%	12%
CCCCCCn1cnc2c(c1=O)c1nc3ccccc3nc1n2/N=C/c1ccco1	-19%	25µM*	-7%	?	?
CC(=O)c1cccc(NC(=O)C2C3C=CC(C3)C2C(=O)O)c1 (centres undefined)	1%	-7%	3%	-26%	11%
COC(=O)c1sccc1N/C=C(\C#N)S(=O)(=O)C(C)(C)C	38µM*	?	-2%	18%	11%
SMILES	PLK1 PBD inh	ALDH1A1 inh	VP16 counter	Sfp inh	RORg inh
O=C(NC(=S)Nc1ccccc1N1CCOCC1)c1ccc(-c2ccccc2F)o1	-1%	.	-9%	4%	2.8µM*
O=C(CN1CCN(Cc2ccccc2)CC1)c1c[nH]c2ccccc12	-7%	25µM*	0%	1%	-5%
CCOc1ccc(-c2noc(CCC(=O)O)n2)cc1	-9%	3%	1.4µM*	12%	0.35µM*
COc1ccc(S(=O)(=O)Nc2ccc(NC(C)=O)cc2)cc1Br	7%	-4%	-2%	22%	0%
CCc1ccc(Nc2n[n+](-c3ccccc3)c(/C=C/c3ccccc3)s2)cc1	.	.	-88%	50µM*	?
CCCC[n+]1c(C)sc2ccc(C)cc21	-13%	5%	3%	-10%	0%
Cc1ccccc1-c1cc(Nc2ccccc2)ncn1	.	?	4%	9%	6%
CCCCC(=O)N(C)c1c(C)nc2ccc(C(=O)N(C)CCN(C)C)cn12	-4%	.	.	.	.
COc1ccc(C(=O)N2CCC3(CCCN(c4ncccn4)C3)CC2)cc1	.	-6%	-12%	-6%	-20%
O=C(CN1CCOCC1)Nc1ccc(C2CCCCC2)cc1	0%	25µM*	5%	-7%	19%
COc1ccnc(CS(=O)c2nc3ccc(OC(F)F)cc3[nH]2)c1OC (centres undefined)	.	?	-15%	-69%	0%
Cc1ccc(C(=O)CN(Cc2ccccc2)C2=NCCS2)cc1	-14%	20µM*	2%	8%	-42%
COc1ccc(C(=O)N2CCN(Cc3cn[nH]c3-c3ccc(OC)cc3F)CC2)cc1	0%	1µM*	-1%	6%	45%
[O-]/C(=C(\C(=S)Nc1cccc2ccccc12)[n+]1ccccc1)c1ccc(Cl)s1	-4%	?	?	-28%	20µM*
CC[C@H](C)[C@H](NC(=O)[C@H](Cc1ccc(O)cc1)NC(=O)[C@@H](NC(=O)[C@H](CCCN=C(N)N)NC(=O)[C@@H](N)CC(=O)O)C(C)C)C(=O)N[C@@H](Cc1cnc[nH]1)C(=O)N1CCC[C@H]1C(=O)O	.	.	4%	-3%	1%
COc1ccc(-c2noc(CCCC(=O)O)n2)cc1	-8%	6%	0.35µM*	12%	0.32µM*
CN(CC(=O)Nc1cccc(F)c1)C(=O)CC1CCCCC1	-4%	.	.	.	.
CC1Cc2ccccc2N1C(=O)COC(=O)CCc1nc2ccccc2c(=O)[nH]1 (centres undefined)	4.2µM*	-4%	8%	18%	8%
O=c1[nH][nH]c(=S)n1C1CCCCC1	3µM*	1.3µM*	?	2.8µM*	11µM*
O=[N+]([O-])c1ccccc1/C=N/Nc1nccnc1Cl	-12%	?	1%	-10%	18%
CCCc1[nH]nc2c1C(c1cccc(OC(=O)c3ccco3)c1)C(C#N)=C(N)O2 (centres undefined)	-12%	8.9µM*	-3%[0.365 µM]	-15%	23%
Cc1ccc(/C([O-])=C(/C(=S)NCc2ccccc2)[n+]2cccc(CO)c2)cc1[N+](=O)[O-]	?	8.9µM*	11%	?	-6%
N/C(=N\OC(=O)c1cc(Cl)ccc1Cl)c1ccccn1	-13%	?	14µM*	-22%	-87%
COc1ccc(N2CCN(c3ccc(NC(=O)NN)cc3)CC2)cc1	-4%	.	0%	11%	1%[1.91 µM]

From PubChem BioAssay
